Source: PMC4336329 (PLoS ONE, 2015)
Out of some 310,000 compounds screened, about 14,000 (4.5%) showed an effect of 50% or more. The effect is printed as a negative number. What follows is part of a selection rich in strong results, with near analogues and random picks from the rest.

Molecular target: human ether-à-go-go-related gene (hERG) potassium channel (human, UniProt Q12809)
Test: primary screen, population patch clamp on CHO cells stably expressing hERG; higher = less effect of the substance
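Note: peak tail current of the secondary pulse compared with the same well before compound.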

Sequence of human ether-à-go-go-related gene (hERG) potassium channel (Q12809 whole entry, looked up): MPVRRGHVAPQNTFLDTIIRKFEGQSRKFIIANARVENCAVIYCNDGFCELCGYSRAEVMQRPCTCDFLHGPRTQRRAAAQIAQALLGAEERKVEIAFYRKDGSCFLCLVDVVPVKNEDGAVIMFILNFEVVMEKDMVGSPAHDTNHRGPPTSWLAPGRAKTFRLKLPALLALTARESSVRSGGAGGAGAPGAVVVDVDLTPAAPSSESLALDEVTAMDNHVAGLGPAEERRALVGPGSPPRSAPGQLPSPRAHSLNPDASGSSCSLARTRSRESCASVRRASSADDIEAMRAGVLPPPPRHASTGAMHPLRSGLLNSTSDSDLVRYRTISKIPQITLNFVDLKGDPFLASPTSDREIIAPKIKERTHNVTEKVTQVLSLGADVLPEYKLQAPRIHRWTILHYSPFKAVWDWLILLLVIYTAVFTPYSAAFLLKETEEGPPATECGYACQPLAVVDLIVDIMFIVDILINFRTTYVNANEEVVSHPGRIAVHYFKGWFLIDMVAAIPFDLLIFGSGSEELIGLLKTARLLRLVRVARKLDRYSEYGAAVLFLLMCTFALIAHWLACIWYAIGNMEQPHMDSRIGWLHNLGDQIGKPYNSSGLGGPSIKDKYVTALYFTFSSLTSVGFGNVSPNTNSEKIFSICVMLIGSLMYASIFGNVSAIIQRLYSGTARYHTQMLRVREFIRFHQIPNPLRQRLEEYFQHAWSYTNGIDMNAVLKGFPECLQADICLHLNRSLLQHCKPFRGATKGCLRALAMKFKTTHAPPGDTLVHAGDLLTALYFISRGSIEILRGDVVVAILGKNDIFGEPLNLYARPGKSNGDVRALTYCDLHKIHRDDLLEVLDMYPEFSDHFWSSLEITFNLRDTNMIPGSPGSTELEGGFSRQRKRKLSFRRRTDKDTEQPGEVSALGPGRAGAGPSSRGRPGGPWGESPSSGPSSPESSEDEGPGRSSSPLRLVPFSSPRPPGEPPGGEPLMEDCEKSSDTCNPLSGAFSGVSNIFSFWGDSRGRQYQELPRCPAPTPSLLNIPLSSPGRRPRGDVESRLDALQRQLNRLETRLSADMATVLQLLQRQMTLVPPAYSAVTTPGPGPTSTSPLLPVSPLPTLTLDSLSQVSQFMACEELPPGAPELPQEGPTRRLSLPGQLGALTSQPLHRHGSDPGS

SMILES | hERG current change (%, negative = inhibition) at 10uM [%]
O=C(Nc1nnc(CSCc2ccccc2F)s1)c1cccc([N+](=O)[O-])c1 | -0.45
N#Cc1c(NC(=O)CSc2nnc(-c3ccncc3)n2CC2CCCO2)sc2c1CCCC2 (stereo not drawn) | -40.7
COc1ccccc1Oc1coc2cc(OC(=O)N3CCOCC3)ccc2c1=O | -56.4
CCN(Cc1ccccc1)C(=O)CCc1nc(CN2CCN(C(=O)c3ccc([N+](=O)[O-])cc3)CC2)no1 | -64.2
Cc1ccc(NC(=O)C[n+]2cc(-c3ccccc3)n3c2CCC3)cc1.[Cl-] | -15.2
Cc1ccc(C(=O)NC(C)c2ccccc2)cc1S(=O)(=O)N1CCOCC1 (stereo not drawn) | -1.39
CC1CCC(C(C)C)C(OC(=O)C[n+]2cc(-c3ccc(Cl)cc3)n3c2CCC3)C1.[Cl-] (stereo not drawn) | -77.1
Cc1c(N2C(=O)/C(=C\c3ccccc3O)SC2=S)c(=O)n(-c2ccccc2)n1C | 30.5
CCOC(=O)N1CCN(S(=O)(=O)c2ccc(OC)cc2)CC1 | -4.57
c1ccc2c(NCCc3c[nH]c4ccccc34)c3ccccc3nc2c1 | -74.7
N[C@@]12CCc3nonc3[C@]1(O)CC(c1ccccc1)=[N+]2[O-] | -0.645
CC(=O)N1c2ccc(S(=O)(=O)N3CCC(C(=O)Nc4cccc(Cl)c4)CC3)cc2CC1C (stereo not drawn) | 15.1
CC(C)C(=O)N1CCN(c2ccc(NC(=O)c3ccc(Br)o3)cc2)CC1 | -0.0806
COc1cc(NC(=O)Cn2cnc(S(=O)(=O)N3CCC(C)CC3)c2)cc(OC)c1OC | 20.6
CCOc1ccc(S(=O)(=O)N(C)c2ccc(OCC(=O)Nc3nccs3)cc2)cc1 | 10.1
CCCN(CC(=O)Nc1ccc(F)c(F)c1F)C(=O)c1ccc(N2CCCC2=O)cc1 | -4.37
Cc1ccccc1CN1CCC(n2nccc2NC(=O)CCOc2ccccc2)CC1 | -44.9
CC(=O)NC1C(OCc2cccc(Br)c2)OC(COC(C)=O)C(OC(C)=O)C1OC(C)=O (stereo not drawn) | -12.4
C=C(C)Cn1c(=O)c2c(nc3n2CCCN3Cc2ccccc2)n(C)c1=O | -17.9
O=C(N/C(=C/c1cccc([N+](=O)[O-])c1)C(=O)N1CCOCC1)c1ccccc1Br | -7.05

SMILES | hERG current change (%, negative = inhibition) at 10uM [%]
OCCC1CN(Cc2ccc3cc(Cl)ccc3n2)CCN1Cc1ccsc1 (stereo not drawn) | -65
COc1ccc(NC(=O)CN2CCN(c3ccccc3F)CC2)cc1 | -18.1
COc1cccc(NC(=O)CSc2nc3ccccc3c(=O)n2C)c1 | -7.76
O=C(c1cc(F)cc2c1OCOC2)N1CCN(c2ccc(F)cc2)CC1 | -16
CNC(=S)Nc1cc(C(=O)N2CCCC2)ccc1N1CCCC1 | 28.1
O=C(c1ccc2c(c1)OCCO2)N1CCN(c2ccc([N+](=O)[O-])cc2)CC1 | -47.1
Cc1ccccc1NC(=O)c1cnn(-c2ccccc2)c1NC(=O)c1ccco1 | 0.329
Cc1ccc(-c2ccc(/C=N/c3ncn[nH]3)o2)cc1Cl | 11.6
Cc1cccc(N2CCN(C(=O)c3ccc(Cl)c(S(=O)(=O)NCc4ccco4)c3)CC2)c1C | 4.75
CC(C)(C)C(=O)C[n+]1ccc(C(N)=O)cc1.[Br-] | 0.811
COc1ccc(C2=CC(=O)N(Nc3ccccc3)C2=O)cc1 | 24.6
CCCn1c(SCN2C(=O)c3ccccc3C2=O)nc2cc(Cl)ccc2c1=O | 16.5
Cc1c2ccccc2nc2ccccc12 | -1.84
CCSc1nnc(NC(=O)Cc2cc(OC)c(OC)c(OC)c2)s1 | 8.27
COc1cc2[nH]c(=O)n(CCCC(=O)N3CC=C(c4ccccc4)CC3)c(=O)c2cc1OC | -12.9
Cc1ccc(C(=O)CCC(=O)N2CCN(c3ccc(F)cc3)CC2)cc1 | -10.1
O=C(CCN1CCCC1)Nc1cccc(Br)c1 | -20.6
CCCN1CCN(CCCNC(=O)c2ccc3c(Cl)c4c(nc3c2)CCCC4)CC1 | -61.1
Cc1c(CC(=O)N2CCN(C(=O)C3COc4ccccc4O3)CC2)c(=O)oc2cc(O)c(Cl)cc12 (stereo not drawn) | -52.4
NC(=O)c1cc([N+](=O)[O-])ccc1NCc1ccc(N)cc1 | 10.5

SMILES | hERG current change (%, negative = inhibition) at 10uM [%]
O=C(Nn1c(-c2ccccc2)nc2ccccc2c1=O)c1ccco1 | 3.87
Cn1cc(C(O)CN2CCCCC2)c2ccccc21 (stereo not drawn) | 9.26
COc1cccc(N2CCN(Cc3nc4ccccc4c(=O)[nH]3)CC2)c1 | -18.9
CCOC(=O)Cn1c(=O)c2c(nc(N3CCOCC3)n2C)n(C)c1=O | -4.47
CCc1ccc(CN2CCCC(CNC(=O)c3cc(OC)cc(OC)c3)C2)cc1 (stereo not drawn) | -69.9
O=C(N/C(=C/c1cccs1)C(=O)N1CCCC1)c1ccccc1 | 6.44
COc1ccc(C(C)=O)cc1Cn1nc(C)c([N+](=O)[O-])c1C | 18.5
CCCCCN(C(=O)CCC(=O)OCCOc1ccccc1Cl)c1c(N)n(CCCC)c(=O)[nH]c1=O | -41.3
Cc1cc(C(=O)N/N=C2/CC(C)CC(C)(C)C2)c(C)o1 (stereo not drawn) | -8.27
c1ccc2nc(N3CCOCC3)c(N3CCOCC3)nc2c1 | -1.12
O=C(Nc1ccccc1N1CCCC1)C1CCN(C(=O)c2ccc(F)cc2)CC1 | -27.8
O=C(Nc1ccc(Cl)cc1)N1CCN(C(=O)C2CCCO2)CC1 (stereo not drawn) | 14.9
O=C(NCCCN1CCCC1=O)Nc1ccc(F)c(Cl)c1 | -1.92
Cn1c(Cn2nnc3ccccc32)nnc1SCC(=O)N1c2ccccc2CCc2ccccc21 | -23.6
COc1ccccc1/C=C1/C(=O)N(c2ccc([N+](=O)[O-])cc2)N=C1C | 12.7
Cn1c(=O)c2c(nc(SCCN3CCCCC3)n2Cc2ccccc2)n(C)c1=O | -76
Cc1oc(-c2cccs2)nc1CN1CCC(C(=O)N2CCCC2)CC1 | -11.2
Cc1ccccc1CN1C(=O)c2ccccc2Sc2ccc(C(=O)NCCCN3CCOCC3)cc21 | -62.9
CC(C)OC(=O)C(C#N)c1nc2ccccc2nc1N1CCN(Cc2ccccc2)CC1 (stereo not drawn) | -18.6
COc1ccc(-c2cc3nc(C)c(CCC(=O)NC(C)CCc4ccco4)c(C)n3n2)c(OC)c1 (stereo not drawn) | -62
